# Measured values as given in ChEMBL document CHEMBL2218924, “A broad activity screen in support of a chemogenomic map for kinase signalling research and drug discovery” (Biochem J, 2013).
# Experiments:
# [1] = molecular target: Tyrosine-protein kinase SYK (Homo sapiens) (UniProt P43405); settings: at 10 µM
# [2] = molecular target: T1, Mitogen-activated protein kinase kinase kinase 7 (Homo sapiens) (UniProt O43318); settings: at 1 µM
# T1 sequence (whole entry): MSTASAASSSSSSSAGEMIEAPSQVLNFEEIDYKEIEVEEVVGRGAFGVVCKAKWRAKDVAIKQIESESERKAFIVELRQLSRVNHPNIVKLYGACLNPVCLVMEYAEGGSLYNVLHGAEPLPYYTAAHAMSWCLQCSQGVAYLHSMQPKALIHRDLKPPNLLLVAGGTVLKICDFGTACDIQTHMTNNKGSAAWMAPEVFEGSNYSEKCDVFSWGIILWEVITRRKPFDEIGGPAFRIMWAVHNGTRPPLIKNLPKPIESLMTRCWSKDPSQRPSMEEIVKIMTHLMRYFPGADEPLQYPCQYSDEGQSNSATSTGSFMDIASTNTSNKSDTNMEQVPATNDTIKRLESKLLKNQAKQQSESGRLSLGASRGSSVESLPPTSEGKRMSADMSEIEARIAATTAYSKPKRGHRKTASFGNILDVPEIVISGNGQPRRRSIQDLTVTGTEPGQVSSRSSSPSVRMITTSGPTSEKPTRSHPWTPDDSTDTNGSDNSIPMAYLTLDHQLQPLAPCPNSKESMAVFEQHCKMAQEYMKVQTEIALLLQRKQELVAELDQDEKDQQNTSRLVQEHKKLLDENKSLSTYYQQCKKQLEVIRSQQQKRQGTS
# [3] = molecular target: T1, Mitogen-activated protein kinase kinase kinase 7 (Homo sapiens); settings: at 10 µM
# [4] = molecular target: T2, Serine/threonine-protein kinase TAO1 (Homo sapiens) (UniProt Q7L7X3); settings: at 10 µM
# T2 sequence (whole entry): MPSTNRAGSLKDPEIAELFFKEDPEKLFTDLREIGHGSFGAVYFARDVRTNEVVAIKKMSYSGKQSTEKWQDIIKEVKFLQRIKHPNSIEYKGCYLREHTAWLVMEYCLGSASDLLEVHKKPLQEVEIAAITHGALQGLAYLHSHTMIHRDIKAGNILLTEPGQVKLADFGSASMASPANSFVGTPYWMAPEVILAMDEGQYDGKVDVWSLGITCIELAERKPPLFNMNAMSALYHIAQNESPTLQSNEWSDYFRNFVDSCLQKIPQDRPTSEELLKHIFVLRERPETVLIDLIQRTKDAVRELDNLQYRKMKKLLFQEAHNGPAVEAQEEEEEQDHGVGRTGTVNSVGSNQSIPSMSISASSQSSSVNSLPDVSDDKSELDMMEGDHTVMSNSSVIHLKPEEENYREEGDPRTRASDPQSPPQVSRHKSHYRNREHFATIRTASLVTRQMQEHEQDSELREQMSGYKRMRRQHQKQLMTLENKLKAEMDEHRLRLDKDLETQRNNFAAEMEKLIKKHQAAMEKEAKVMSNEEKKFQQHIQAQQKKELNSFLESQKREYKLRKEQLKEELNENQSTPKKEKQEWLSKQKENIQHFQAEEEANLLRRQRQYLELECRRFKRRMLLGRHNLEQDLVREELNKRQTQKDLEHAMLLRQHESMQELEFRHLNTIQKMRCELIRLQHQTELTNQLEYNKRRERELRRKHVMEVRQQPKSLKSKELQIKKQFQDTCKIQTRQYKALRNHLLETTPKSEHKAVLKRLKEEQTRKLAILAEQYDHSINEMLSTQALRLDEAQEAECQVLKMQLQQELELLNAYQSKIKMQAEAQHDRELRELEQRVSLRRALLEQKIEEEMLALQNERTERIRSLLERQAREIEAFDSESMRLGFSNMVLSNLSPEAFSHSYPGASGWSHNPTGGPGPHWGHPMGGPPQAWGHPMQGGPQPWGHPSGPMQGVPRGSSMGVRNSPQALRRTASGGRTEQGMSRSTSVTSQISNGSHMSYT
# [5] = molecular target: T3, Serine/threonine-protein kinase TAO2 (Homo sapiens) (UniProt Q9UL54); settings: at 10 µM
# T3 sequence (whole entry): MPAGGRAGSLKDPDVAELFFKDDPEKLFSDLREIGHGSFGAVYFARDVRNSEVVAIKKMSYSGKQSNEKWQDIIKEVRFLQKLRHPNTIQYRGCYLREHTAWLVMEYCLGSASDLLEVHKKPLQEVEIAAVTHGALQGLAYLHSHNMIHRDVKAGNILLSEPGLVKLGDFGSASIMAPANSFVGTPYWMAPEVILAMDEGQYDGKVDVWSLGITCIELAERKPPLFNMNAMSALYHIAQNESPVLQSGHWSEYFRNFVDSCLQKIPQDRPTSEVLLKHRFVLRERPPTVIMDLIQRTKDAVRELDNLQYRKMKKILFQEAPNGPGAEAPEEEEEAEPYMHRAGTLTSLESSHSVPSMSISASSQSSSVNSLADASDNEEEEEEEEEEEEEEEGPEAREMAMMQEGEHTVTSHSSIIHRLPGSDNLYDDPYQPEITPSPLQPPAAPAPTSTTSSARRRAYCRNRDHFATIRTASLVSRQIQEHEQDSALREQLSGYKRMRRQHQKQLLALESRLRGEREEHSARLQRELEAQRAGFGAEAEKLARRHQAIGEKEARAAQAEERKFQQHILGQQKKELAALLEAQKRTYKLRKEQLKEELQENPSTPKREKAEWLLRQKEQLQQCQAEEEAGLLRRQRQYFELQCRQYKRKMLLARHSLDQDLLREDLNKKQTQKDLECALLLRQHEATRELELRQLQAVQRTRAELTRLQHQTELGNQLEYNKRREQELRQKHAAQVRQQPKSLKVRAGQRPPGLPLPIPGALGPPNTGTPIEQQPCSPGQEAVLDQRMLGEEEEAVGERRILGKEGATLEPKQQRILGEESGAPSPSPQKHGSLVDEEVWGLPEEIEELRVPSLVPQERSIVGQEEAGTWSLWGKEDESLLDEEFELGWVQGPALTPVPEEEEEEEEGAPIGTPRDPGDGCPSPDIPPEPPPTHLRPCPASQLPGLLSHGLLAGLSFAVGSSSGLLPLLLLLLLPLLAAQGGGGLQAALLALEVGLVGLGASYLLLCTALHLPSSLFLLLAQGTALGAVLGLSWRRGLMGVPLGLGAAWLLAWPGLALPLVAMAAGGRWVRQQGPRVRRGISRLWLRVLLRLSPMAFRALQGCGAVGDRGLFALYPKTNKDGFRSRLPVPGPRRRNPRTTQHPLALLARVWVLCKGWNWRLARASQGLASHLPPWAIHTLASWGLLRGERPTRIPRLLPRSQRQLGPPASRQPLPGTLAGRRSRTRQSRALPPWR
# [6] = molecular target: T4, Serine/threonine-protein kinase TAO3 (Homo sapiens) (UniProt Q9H2K8); settings: at 1 µM
# T4 sequence (whole entry): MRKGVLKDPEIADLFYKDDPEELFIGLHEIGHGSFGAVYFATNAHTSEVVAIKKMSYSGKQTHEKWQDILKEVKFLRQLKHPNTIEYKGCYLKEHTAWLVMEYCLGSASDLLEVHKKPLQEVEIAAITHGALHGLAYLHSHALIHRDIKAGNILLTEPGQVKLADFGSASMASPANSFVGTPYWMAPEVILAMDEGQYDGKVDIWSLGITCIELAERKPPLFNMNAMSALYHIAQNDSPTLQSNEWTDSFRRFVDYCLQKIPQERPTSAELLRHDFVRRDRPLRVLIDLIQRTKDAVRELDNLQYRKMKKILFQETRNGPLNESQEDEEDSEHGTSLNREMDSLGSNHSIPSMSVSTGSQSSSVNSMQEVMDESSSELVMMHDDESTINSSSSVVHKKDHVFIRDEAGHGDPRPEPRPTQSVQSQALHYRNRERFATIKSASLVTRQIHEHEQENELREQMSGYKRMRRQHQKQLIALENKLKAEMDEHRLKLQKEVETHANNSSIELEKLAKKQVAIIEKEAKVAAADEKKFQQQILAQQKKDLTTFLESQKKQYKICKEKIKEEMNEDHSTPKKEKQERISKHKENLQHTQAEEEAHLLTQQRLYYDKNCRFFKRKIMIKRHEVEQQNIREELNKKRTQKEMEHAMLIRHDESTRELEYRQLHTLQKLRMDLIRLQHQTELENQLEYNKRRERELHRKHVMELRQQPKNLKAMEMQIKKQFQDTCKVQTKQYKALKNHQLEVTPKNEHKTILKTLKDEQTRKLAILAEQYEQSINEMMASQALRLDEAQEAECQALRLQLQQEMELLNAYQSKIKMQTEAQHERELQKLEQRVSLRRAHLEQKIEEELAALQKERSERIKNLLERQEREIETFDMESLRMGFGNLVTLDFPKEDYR
# [7] = molecular target: T4, Serine/threonine-protein kinase TAO3 (Homo sapiens); settings: at 10 µM
# [8] = molecular target: T5, Serine/threonine-protein kinase TBK1 (Homo sapiens) (UniProt Q9UHD2); settings: at 1 µM
# T5 sequence (whole entry): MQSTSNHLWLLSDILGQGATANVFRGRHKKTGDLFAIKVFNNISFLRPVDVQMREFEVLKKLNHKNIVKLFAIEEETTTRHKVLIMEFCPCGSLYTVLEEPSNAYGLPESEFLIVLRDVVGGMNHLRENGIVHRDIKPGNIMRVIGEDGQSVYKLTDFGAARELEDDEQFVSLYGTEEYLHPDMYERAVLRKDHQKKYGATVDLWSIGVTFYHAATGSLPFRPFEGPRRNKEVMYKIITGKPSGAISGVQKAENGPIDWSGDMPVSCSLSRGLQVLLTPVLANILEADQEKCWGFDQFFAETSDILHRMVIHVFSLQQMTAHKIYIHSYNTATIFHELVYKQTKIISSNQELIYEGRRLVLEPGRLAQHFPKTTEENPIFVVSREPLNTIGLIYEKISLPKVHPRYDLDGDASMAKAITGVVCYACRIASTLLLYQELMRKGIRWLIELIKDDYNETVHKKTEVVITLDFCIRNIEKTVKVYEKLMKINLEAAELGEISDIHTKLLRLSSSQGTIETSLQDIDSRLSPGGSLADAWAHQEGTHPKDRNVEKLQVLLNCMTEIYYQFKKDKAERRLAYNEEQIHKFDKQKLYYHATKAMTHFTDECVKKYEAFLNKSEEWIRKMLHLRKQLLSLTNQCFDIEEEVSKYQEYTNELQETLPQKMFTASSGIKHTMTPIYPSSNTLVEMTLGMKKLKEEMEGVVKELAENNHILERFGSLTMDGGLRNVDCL
# [9] = molecular target: T5, Serine/threonine-protein kinase TBK1 (Homo sapiens); settings: at 10 µM
# [10] = molecular target: T6, TGF-beta receptor type-1 (Homo sapiens) (UniProt P36897); settings: at 1 µM
# T6 sequence (whole entry): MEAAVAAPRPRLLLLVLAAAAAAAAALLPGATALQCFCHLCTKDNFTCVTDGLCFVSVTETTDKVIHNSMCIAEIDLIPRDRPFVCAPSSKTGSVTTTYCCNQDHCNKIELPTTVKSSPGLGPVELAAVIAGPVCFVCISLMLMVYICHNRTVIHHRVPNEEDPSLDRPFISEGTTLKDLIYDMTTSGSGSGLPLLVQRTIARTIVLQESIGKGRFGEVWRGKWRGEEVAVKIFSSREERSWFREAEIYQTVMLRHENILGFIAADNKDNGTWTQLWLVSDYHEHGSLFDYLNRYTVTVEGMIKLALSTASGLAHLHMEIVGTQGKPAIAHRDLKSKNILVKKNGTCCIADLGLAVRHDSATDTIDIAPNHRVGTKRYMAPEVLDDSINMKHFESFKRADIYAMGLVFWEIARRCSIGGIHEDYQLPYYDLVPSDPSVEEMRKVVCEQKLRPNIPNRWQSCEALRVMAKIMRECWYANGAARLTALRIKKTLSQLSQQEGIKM
# [11] = molecular target: T6, TGF-beta receptor type-1 (Homo sapiens); settings: at 10 µM
# [12] = molecular target: Insulin-like growth factor 1 receptor (Homo sapiens) (UniProt P08069); settings: at 1 µM
# [13] = molecular target: Insulin-like growth factor 1 receptor (Homo sapiens) (UniProt P08069); settings: at 10 µM
# [14] = molecular target: T7, Inhibitor of nuclear factor kappa-B kinase subunit alpha (Homo sapiens) (UniProt O15111); settings: at 1 µM
# T7 sequence (whole entry): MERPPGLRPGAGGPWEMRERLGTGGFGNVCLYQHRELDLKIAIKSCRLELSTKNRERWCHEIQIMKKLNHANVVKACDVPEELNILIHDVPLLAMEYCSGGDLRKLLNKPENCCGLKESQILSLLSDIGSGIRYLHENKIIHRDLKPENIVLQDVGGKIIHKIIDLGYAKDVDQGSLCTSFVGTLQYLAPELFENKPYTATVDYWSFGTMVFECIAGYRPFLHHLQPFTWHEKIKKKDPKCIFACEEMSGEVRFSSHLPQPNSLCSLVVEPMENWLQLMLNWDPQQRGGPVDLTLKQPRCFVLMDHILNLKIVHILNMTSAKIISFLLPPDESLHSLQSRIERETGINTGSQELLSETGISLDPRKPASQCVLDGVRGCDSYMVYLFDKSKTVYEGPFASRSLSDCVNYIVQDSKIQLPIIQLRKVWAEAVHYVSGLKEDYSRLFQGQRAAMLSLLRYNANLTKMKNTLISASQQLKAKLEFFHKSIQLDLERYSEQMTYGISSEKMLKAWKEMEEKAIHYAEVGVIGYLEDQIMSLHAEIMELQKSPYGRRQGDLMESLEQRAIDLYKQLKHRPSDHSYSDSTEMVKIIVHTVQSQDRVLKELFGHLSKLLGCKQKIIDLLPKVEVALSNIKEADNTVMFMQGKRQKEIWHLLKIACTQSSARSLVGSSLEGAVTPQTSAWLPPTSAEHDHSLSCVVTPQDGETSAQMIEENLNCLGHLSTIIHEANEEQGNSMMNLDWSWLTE
# [15] = molecular target: T7, Inhibitor of nuclear factor kappa-B kinase subunit alpha (Homo sapiens); settings: at 10 µM
# [16] = molecular target: Insulin receptor (Homo sapiens) (UniProt P06213); settings: at 1 µM
# Insulin receptor (Homo sapiens), sequence (P06213 28-758 limits assumed): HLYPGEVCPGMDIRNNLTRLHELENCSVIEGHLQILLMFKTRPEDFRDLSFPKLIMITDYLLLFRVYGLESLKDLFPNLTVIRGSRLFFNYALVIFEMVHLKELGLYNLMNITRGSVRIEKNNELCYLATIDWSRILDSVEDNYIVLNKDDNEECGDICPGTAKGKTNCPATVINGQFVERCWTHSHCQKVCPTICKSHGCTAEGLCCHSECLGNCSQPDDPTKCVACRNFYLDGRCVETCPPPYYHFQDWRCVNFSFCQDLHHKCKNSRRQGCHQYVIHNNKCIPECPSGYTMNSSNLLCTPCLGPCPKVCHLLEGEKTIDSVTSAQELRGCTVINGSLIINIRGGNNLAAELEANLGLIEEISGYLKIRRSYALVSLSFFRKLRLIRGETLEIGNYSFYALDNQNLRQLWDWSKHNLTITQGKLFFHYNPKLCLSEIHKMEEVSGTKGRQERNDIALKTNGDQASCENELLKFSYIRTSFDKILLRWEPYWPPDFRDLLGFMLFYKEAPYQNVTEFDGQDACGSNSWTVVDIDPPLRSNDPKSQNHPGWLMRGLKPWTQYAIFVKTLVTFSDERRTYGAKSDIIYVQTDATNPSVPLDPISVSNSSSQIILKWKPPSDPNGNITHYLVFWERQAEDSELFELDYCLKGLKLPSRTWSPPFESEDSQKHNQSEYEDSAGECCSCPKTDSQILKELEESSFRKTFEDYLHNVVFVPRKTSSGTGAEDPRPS
# Insulin receptor (Homo sapiens), sequence (P06213 763-1382 limits assumed): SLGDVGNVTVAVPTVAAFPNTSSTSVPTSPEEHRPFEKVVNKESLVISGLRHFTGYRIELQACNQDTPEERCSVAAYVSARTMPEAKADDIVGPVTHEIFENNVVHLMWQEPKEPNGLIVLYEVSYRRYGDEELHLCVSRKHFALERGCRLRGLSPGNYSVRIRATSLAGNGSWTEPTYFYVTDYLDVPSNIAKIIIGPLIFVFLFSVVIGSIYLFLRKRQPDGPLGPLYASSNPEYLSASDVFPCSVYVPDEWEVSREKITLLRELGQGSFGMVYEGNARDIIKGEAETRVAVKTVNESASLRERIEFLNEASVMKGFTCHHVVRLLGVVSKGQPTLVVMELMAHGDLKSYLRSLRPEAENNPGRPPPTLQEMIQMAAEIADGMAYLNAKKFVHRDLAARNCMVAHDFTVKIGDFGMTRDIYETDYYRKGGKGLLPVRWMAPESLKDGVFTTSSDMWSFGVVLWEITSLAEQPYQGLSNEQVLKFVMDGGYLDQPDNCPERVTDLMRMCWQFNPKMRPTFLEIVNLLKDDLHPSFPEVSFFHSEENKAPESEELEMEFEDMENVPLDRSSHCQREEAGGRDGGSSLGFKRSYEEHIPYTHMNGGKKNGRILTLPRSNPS
# Insulin-like growth factor 1 receptor (Homo sapiens), sequence (P08069 31-736 limits assumed): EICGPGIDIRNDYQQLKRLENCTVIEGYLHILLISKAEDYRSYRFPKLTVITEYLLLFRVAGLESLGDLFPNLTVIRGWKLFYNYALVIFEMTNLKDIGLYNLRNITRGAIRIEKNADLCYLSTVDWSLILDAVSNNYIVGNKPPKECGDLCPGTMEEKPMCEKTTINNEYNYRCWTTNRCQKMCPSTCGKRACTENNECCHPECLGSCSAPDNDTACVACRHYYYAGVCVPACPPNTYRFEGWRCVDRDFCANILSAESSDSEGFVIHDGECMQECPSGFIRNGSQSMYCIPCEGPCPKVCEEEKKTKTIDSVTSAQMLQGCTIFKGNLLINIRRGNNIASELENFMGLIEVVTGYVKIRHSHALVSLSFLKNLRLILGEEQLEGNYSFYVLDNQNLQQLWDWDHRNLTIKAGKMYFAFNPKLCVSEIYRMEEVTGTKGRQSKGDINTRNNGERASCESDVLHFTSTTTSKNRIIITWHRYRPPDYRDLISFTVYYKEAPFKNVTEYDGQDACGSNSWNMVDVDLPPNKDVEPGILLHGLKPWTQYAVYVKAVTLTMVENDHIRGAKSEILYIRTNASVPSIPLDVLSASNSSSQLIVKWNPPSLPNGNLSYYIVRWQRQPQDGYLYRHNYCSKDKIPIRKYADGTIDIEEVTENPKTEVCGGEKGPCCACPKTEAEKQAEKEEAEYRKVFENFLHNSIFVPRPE
# Insulin-like growth factor 1 receptor (Homo sapiens), sequence (P08069 741-1367 limits assumed): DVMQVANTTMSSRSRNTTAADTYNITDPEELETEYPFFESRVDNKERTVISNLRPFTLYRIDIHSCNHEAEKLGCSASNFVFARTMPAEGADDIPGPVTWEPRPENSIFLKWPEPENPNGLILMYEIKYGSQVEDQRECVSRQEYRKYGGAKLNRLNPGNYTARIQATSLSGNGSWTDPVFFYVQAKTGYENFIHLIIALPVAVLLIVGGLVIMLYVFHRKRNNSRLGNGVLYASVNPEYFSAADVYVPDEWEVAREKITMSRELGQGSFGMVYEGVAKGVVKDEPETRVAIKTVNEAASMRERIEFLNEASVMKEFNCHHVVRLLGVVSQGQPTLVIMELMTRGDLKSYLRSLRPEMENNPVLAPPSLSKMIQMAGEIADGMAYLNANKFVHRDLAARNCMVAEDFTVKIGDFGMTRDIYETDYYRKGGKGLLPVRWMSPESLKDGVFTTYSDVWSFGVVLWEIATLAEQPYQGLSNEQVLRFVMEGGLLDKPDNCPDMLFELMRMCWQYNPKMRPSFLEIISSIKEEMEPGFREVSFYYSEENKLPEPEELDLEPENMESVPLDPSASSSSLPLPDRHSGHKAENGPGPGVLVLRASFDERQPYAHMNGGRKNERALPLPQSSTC
compound,measurement,setting,value
COc1ccc2c(c1)c(C1=C(c3c[nH]c4ccccc34)C(=O)NC1=O)cn2CCCN(C)C,residual activity,[1],69%
same,residual activity,[2],82%
same,residual activity,[3],53%
same,residual activity,[4],33%
same,residual activity,[5],28%
same,residual activity,[6],82%
same,residual activity,[7],37%
same,residual activity,[8],59%
same,residual activity,[9],24%
same,residual activity,[10],69%
same,residual activity,[11],49%
same,residual activity,[12],101%
same,residual activity,[13],82%
same,residual activity,[14],80%
same,residual activity,[15],64%
same,residual activity,[16],100%
